Results filed as inconclusive are left out. Active and inactive are the calls of the source. How the source made its calls: active means hit-call score of the fitted dose curve at least 0.9, where 1 is the maximum; inconclusive means response in the unintended direction; inactive means score below 0.9.

A short description of this test: Tanguay_ZF_120hpf_SNOU_legacy: (Legacy) Oregon State University Tanguay Lab 120 Hour Post-fertilization zebrafish Assay for Snout Malformation (AID 2283637). The procedure: Tanguay_ZF_120hpf_legacy is a whole embryo, multiplexed endpoint assay using zebrafish larvae exposed for 120 hours post fertilization on a 96-well plate.Tanguay_ZF_120hpf_SNOU_legacy is one of one assay component(s) measured or calculated from the Tanguay_ZF_120hpf_legacy assay. It is designed to make measurements of zebrafish development as detected with brightfield microscopy of developing zebrafish embryos.Data from the assay component Tanguay_ZF_120hpf_SNOU_legacy was analyzed into 1 assay endpoints. This assay endpoint, Tanguay_ZF_120hpf_SNOU_legacy, was analyzed in the positive analysis fitting direction relative to DMSO as the negative control and baseline of activity. Using a type of morphology reporter, gain-of-signal activity can be used to understand changes in developmentals as they relate to the whole embryo. To generalize the intended target to other relatable targets, this assay endpoint is annotated to the zebrafish development intended target family, where the subfamily is embryonic snout morphogenesis.
Zebrafish husbandry: Tropical 5D wild-type adult zebrafish were housed in at an approximate density of 1000 per 100 gallon tank at the Sinnhuber Aquatic Research Laboratory, Oregon State University, Corvallis, OR. Each tank was kept at standard laboratory conditions of 28C on a 14-h light/10-h dark photoperiod in fish water consisting of reverse osmosis water supplemented with a commercially available salt (Instant Ocean). Spawning funnels were placed into the tanks the night prior, and embryos were collected and staged. To increase bioavailability, the chorion was enzymatically removed using pronase (63.6mg/ml, >/= 3.5U/mg, Sigma-Aldrich: P5147) at 4 hours post fertilization (hpf) using a custom automated dechorionator.Chemical exposures: Six hpf dechorionated embryos were placed 1 embryo per well in a 96-well plate prefilled with 90 ul of EM using automated embryo placement systems (AEPS). Ten microliters of each row of dilution plate 2 was added to 2 exposure plates. The final DMSO concentration used was 0.64% (vol/vol). Thirty-two embryos were also exposed to 5uM trimethyltin chloride (positive control). Plates were sealed to prevent evaporation and foil covered to reduce light exposure and kept in a 28C incubator. Embryos were statically exposed until 120 hpf. At 24 hpf, embryos were assessed for photomotor response using a custom photomotor response analysis tool (PRAT) and for developmental toxicity endpoints (MO24: mortality at 24 hpf, DP: developmental progression, SM: spontaneous movement, and NC: notochord distortion). At 120 hpf, locomotor activity was measured using Viewpoint Zebralab and assessed for 18 endpoints. Zebrafish acquisition and analysis program (ZAAP), a custom program designed to inventory, acquire, and manage zebrafish data, was used to collect developmental endpoints as either present or absent (i.e., binary responses were recorded). If mortality occurred for an embryo (at either 24 or 120 hpf), the non-mortality endpoints were not measured.
For the compound `c1cc2c3c(cccc3c1)CC2`, the call was inactive.

Turning to `O=C(O)C1C(C(=O)O)C2(Cl)C(Cl)=C(Cl)C1(Cl)C2(Cl)Cl` (stereo not given), the call was inactive.

The term AC50 denotes the concentration giving half of the maximal activity seen. With `CCC(C)(C)c1ccc(O)cc1`, the AC50 is 52.7 µM (active).

In the case of `[N-]=[N+]=[N-]`, the compound was called inactive.

For `CCOP(=S)(Oc1ccc([N+](=O)[O-])cc1)c1ccccc1` (stereo not given), the compound was called inactive.

Regarding `c1nc[nH]n1`, the result was inactive.

For the compound `Nc1ccc(Cl)cc1`, the outcome was inactive.

With `CCCCN(CCCC)N=O`, the call was inactive.

With `O=P(Oc1ccccc1)(Oc1ccccc1)Oc1ccccc1`, the outcome was inactive.

Regarding `CCCN(CCC)c1c([N+](=O)[O-])cc(C(C)C)cc1[N+](=O)[O-]`, the compound was called inactive.

On to `CC(Cl)(Cl)C(=O)O`, for which the compound was classed as inactive.

Turning to `O=[N+]([O-])c1ccccc1`, the call was inactive.

Consider `CCOP(=S)(OCC)SCSCC`, for which the compound was classed as inactive.

`CCC1(c2ccccc2)C(=O)N=C(O)NC1=O` (stereo not given): the outcome was inactive.

`CCOS(=O)(=O)OCC`: the result was inactive.

For the compound `ClC1=C(Cl)C2(Cl)C3C(Cl)C(Cl)CC3C1(Cl)C2(Cl)Cl` (stereo not given), the call was inactive.

In the case of `CC(Cc1ccc(OCC(=O)O)cc1)NCC(O)c1csc(C(F)(F)F)n1` (stereo not given), the result was inactive.

`Cc1ccc(N)cc1N`: the outcome was inactive.

As for `Cc1cccc(N)c1`, the outcome was inactive.

Regarding `COCCOCCO`, the compound was classed as inactive.

For the compound `c1ccc2c(c1)Nc1ccccc1S2`, the call was inactive.

As to `OCC1CO1` (stereo not given), the outcome was inactive.

For the compound `CCN(CC)c1ccccc1`, the call was inactive.

As for `O=[N+]([O-])c1ccc(Cl)c(Cl)c1`, the compound was called inactive.

For the compound `Nc1cc2c3c(c1)C(c1ccccc1)=N[C@@H](NC(=O)c1cccnc1)C(=O)N3CC2`, the compound was classed as inactive.

As to `CN(C)C(=O)Cl`, the compound was classed as inactive.

Regarding `CCCCc1ccccc1`, the result was inactive.

For `CCCCCCCc1ccc(O)cc1`, the compound was called inactive.

As to `ClC(Cl)c1ccccc1`, the compound was called inactive.

Take `CCOc1ccc(C(C)(C)COCc2cccc(Oc3ccccc3)c2)cc1`: the call was inactive.

For `Cc1ccc([N+](=O)[O-])cc1C`, the outcome was inactive.

On to `CC(C)(C)OOC(C)(C)C`, for which the call was inactive.

Take `CCCCN(CCCC)SN(C)C(=O)Oc1cccc2c1OC(C)(C)C2`: the outcome was inactive.

For `O=P1(N(CCCl)CCCl)NCCCO1` (stereo not given), the result was inactive.

Consider `O=C(O)C(Cl)Cl`, for which the compound was classed as inactive.

`Cc1ccc(O)cc1C`: the compound was called inactive.

Take `Nc1ccc2ccccc2c1`: the AC50 was 33.9 µM (active).

As for `CC(C)(C)c1ccc(O)cc1`, the call was inactive.

With `CSC(C)(C)C=NO`, the compound was called inactive.

Turning to `CCNc1nc(Cl)nc(NC(C)(C)C)n1`, the compound was classed as inactive.

Values taken from PubChem BioAssay (EPA / NIEHS).
